Structures are written as SMILES. Activity calls are given as the source filed them. Unless noted, no rule for the calls is given here.

The subject of experiment [1] is Wnt5a (protein binding on small-molecule microarray). As to the kind of experiment: Wnt5a binders on small-molecule microarray, primary screen, biophysical, 635/667 nm fluorescence (AID 1142).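 Also: fluorescence read at 667 nm with signal to noise per printed feature.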 To be noted: 635 nm fluorescence, higher = more signal.
A short description of experiment [2]: cell viability in Huh7 cells, primary screen, cytotoxicity control for HCV replication inhibitor project, CellTiter-Glo luminescence, basal, 48 h (AID 1143).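 Also: Huh7 hepatoma cells carrying a hepatitis C replication reporter with no stimulus; test concentration not given here.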 As to conditions: Huh7 HCV replicon, higher = more signal, called active from +8 up or from −8 down.
The nature of experiment [3]: P. aeruginosa biofilm formation inhibitors, primary screen, PAO1 strain, BacTiter-Glo luminescence, LB-PBS (AID 1144). To be noted: 12 h, higher = more signal.
Experiment [4] in a line: CREB reporter modulators without forskolin, primary screen, cell-based, PC12, CRE-LacZ reporter, unstimulated (AID 1145). As to conditions: no forskolin, luminescence, 4.5 h, higher = more signal, called active from +8 up or from −8 down.
A short description of experiment [5]: CREB reporter modulators under forskolin, primary screen, cell-based, PC12, CRE-LacZ reporter, forskolin-stimulated (AID 1146).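 Also: PC12 cells with 6xCRE LacZ reporter stimulated by forskolin 10 µM; beta-galactosidase reporter signal reflecting CREB driven transcription.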 To be noted: luminescence, 4.5 h, higher = more signal, called active from +8 up or from −8 down.
The target in experiment [6] is Streptavidin (Streptomyces avidinii) (UniProt P22629). Description: streptavidin binders on small-molecule microarray, primary screen, artefact control for SMM compound annotation, biophysical, 635/667 nm fluorescence (AID 1147).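 Also: signal reflects streptavidin binding to arrayed compounds as a control protein.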 As to conditions: streptavidin binding, higher = more signal.
Chain of Streptavidin (Streptomyces avidinii) (P22629 whole entry, looked up): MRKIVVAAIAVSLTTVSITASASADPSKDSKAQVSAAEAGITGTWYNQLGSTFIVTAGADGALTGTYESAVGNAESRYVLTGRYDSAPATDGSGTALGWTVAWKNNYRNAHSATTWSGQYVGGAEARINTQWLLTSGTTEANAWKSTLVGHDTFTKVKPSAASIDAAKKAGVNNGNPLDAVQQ
Experiment [7] can be described thus: small-molecule binders of probe aInhba, primary screen, biochemical, small-molecule microarray, 635/667 nm fluorescence (AID 1148).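 Also: score merges 667nm spot fluorescence with signal-to-noise for antibody binding to printed compounds.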 As to conditions: higher = more signal.
Experiment [8] deals with Torsin-1A (Homo sapiens) (UniProt O14656). Description: torsin A binders from cell lysate, primary screen, small-molecule microarray, wild-type, 635/667 nm (AID 1149). To be noted: COS7 hTOR1A-WT lysate, 635 nm fluorescence, higher = more signal.
Chain of Torsin-1A (Homo sapiens) (O14656 whole entry, looked up): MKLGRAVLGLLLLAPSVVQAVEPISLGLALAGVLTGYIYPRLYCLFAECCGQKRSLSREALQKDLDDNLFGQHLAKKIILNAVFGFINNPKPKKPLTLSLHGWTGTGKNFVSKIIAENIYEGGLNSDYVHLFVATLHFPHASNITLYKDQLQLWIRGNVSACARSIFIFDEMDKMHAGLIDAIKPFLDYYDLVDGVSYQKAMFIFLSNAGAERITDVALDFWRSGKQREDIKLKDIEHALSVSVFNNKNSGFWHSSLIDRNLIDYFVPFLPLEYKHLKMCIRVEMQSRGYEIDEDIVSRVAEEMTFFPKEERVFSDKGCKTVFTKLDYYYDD
Experiment [9] shares this target. Description: small-molecule binders of mutant TOR1A in lysate, primary screen, cell lysate, small-molecule microarray, COS7 lysate, 635/667 nm fluorescence (AID 1150).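 Also: score pools 667 nm emission and signal to noise measuring lysate protein binding.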 To be noted: COS7 hTOR1A mutant lysate, 635 nm fluorescence, higher = more signal.
For experiment [10], the system named is Sonic hedgehog protein (Shh). As to the kind of experiment: small-molecule binders of Shh protein, primary screen, biochemical, small-molecule microarray, 635/667 nm fluorescence (AID 1151).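 Also: Shh protein binding to compounds spotted on small-molecule microarray slides; score combines spot fluorescence intensity with signal-to-noise across triplicate slides.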 As to conditions: small-molecule microarray binding, 635 nm fluorescence; higher = more signal.
Experiment [11] is described as follows: E. coli DRC41 culture turbidity changes, primary screen, E. coli filamentation inducer project, strain DRC41, OD650, 48 h (AID 1152).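 Also: E. coli MC1000 strain DRC41 lacking acrAB efflux pump and sulA.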 To be noted: E. coli DRC41 (acrAB sulA), higher = more signal, called active from +8 up or from −8 down.
Experiment [12] in a line: small-molecule binders of probe aLefty1, primary screen, biochemical, small-molecule microarray, 635/667 nm fluorescence (AID 1153).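 Also: score merges spot fluorescence with signal-to-noise ratio from the scanned slide images.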 To be noted: higher = more signal.
The nature of experiment [13]: PSAC antagonists in infected red cells, primary screen, cell-based, P. falciparum Indochina, OD700, 1 h (AID 1154). To be noted: P. falciparum Indochina infected RBC osmotic lysis, higher = more signal, called active from +8 up or from −8 down.
Experiment [14] in a line: PSAC antagonists in infected red cells, primary screen, cell-based, P. falciparum Indochina, OD700, 2 h (AID 1155).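 Also: lysis reports solute entry through the parasite surface anion channel PSAC; channel blockers reduce lysis of infected cells.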 To be noted: P. falciparum Indochina infected erythrocytes, osmotic lysis OD700; higher = more signal, called active from +8 up or from −8 down.
A short description of experiment [15]: osmotic lysis modulators in infected erythrocytes, primary screen, PSAC antagonist project, cell-based, P. falciparum Indochina, OD700, 3 h (AID 1156). As to conditions: higher = more signal, called active from +8 up or from −8 down.
Experiment [16] can be described thus: PSAC antagonists in infected red cells, primary screen, cell-based, P. falciparum Indochina, OD700, 18 h (AID 1157). As to conditions: P. falciparum Indochina infected erythrocytes, osmotic lysis OD700, 18 h; higher = more signal, called active from +8 up or from −8 down.
Experiment [17] in a line: modulators of S6 phosphorylation in cells, primary screen, cell-based, A549, cytoblot, luminescence, serum-stimulated (AID 1158).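 Also: serum-stimulated A549 lung adenocarcinoma cells; signal is phosphorylated S6 detected by cytoblot immunostaining with HRP secondary.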 To be noted: A549 phospho-S6 cytoblot, 5 h, higher = more signal.
Experiment [18] has as its target NADPH oxidase 2 (Homo sapiens) (UniProt P04839). Description: NOX2-dependent H2O2 signal modulators, primary screen, NOX inhibitor project, cell-based, HEK293-NOX2, PMA-stimulated, Amplex Red fluorescence (AID 1159). Also: test concentration not given here. As to conditions: 45 min, higher = more signal, called active from +8 up or from −8 down.
The target of experiment [19] is NADPH oxidase 4 (Homo sapiens) (UniProt Q9NPH5). Description: NOX4-dependent H2O2 signal modulators, primary screen, NOX inhibitor project, cell-based, HEK293-NOX4, tetracycline-induced, Amplex Red fluorescence (AID 1160). As to conditions: 45 min, higher = more signal, called active from +8 up or from −8 down.
Chain of NADPH oxidase 4 (Homo sapiens) (Q9NPH5 whole entry, looked up): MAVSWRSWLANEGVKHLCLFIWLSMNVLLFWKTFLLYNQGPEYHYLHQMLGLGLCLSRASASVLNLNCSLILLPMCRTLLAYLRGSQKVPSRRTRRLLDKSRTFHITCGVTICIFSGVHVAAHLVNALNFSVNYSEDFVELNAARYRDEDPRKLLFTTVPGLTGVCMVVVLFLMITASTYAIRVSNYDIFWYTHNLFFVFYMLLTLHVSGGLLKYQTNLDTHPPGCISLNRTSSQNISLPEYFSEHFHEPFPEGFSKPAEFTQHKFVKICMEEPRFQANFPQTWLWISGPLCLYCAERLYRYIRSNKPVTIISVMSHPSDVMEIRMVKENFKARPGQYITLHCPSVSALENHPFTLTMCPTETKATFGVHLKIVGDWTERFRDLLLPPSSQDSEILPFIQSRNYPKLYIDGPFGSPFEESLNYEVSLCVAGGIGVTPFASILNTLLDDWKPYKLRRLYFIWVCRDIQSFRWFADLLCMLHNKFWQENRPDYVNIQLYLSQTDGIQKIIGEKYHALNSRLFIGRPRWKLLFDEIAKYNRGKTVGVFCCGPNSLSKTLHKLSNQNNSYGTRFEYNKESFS
Experiment [20] concerns the target NADPH oxidase 5 (Homo sapiens) (UniProt Q96PH1). As to the kind of experiment: NOX5-dependent H2O2 signal modulators, primary screen, NOX inhibitor project, cell-based, HEK293-NOX5, Amplex Red fluorescence (AID 1161). As to conditions: HEK293-NOX5, ionomycin, 45 min, higher = more signal.

Chain of NADPH oxidase 5 (Homo sapiens) (Q96PH1 whole entry, looked up): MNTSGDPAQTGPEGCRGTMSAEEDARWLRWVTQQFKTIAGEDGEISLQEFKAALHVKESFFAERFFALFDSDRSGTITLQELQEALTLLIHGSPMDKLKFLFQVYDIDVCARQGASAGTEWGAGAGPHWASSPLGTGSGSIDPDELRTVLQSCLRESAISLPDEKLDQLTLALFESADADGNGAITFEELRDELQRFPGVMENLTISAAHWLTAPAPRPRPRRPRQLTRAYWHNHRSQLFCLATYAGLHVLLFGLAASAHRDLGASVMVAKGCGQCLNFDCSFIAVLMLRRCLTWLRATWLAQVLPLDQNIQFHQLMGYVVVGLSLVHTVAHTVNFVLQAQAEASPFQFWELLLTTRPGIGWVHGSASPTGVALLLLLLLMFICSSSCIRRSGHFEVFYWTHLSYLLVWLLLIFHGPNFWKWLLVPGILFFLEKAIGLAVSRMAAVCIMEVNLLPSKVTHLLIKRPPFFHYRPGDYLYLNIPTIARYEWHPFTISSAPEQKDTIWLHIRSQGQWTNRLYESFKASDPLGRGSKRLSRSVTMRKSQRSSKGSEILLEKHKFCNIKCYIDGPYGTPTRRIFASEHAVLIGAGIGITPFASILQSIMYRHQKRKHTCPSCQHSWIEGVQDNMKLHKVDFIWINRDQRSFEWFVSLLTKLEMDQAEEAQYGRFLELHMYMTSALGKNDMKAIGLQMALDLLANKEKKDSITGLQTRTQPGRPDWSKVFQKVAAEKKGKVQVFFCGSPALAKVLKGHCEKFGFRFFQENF
Chain of NADPH oxidase 2 (Homo sapiens) (P04839 whole entry, looked up): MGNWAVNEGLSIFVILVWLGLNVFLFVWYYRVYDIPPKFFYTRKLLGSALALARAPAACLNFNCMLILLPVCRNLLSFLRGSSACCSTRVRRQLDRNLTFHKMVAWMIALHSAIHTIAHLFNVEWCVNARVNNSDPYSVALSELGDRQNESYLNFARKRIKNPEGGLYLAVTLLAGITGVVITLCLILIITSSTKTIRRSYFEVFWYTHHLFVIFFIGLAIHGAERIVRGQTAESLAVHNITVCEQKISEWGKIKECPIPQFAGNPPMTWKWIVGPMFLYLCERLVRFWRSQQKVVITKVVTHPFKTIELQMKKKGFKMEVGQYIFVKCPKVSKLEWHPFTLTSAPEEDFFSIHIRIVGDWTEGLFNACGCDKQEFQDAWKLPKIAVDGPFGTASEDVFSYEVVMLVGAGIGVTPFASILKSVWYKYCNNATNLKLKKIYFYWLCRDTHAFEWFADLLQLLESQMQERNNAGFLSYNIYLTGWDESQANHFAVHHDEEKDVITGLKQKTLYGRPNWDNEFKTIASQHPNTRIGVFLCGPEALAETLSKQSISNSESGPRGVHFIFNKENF

`CC(=O)OC[C@H]1O[C@@H](ON=C2[C@H]3CCn4c(=O)n(-c5ccccc5)c(=O)n4[C@H]3[C@H](O)[C@@H]3O[C@H]23)[C@H](OC(C)=O)[C@@H](OC(C)=O)[C@@H]1OC(C)=O`: the composite z-score in experiment [1] came to 0.196; in [6], 0.324; in experiment [7], 0.0282; with Torsin-1A (Homo sapiens) [8], 0.0264; with Torsin-1A (Homo sapiens) [9] it was 0.422; in experiment [10], 1.23. The compound also returned a composite z-score in experiment [12] of 0.106. In addition, the z-score in experiment [2] is 1.03 (inactive); in [3], 1.56 (inactive); in [4], -0.403 (inactive); in experiment [5] it was 0.265 (inactive); in experiment [11], -0.132 (inactive); in experiment [13] it was 0.597 (inactive). The z-score in experiment [14] was 0.454 (inactive); in experiment [15], -0.258 (inactive); in experiment [16] it was 0.465 (inactive); in experiment [17] it was -0.862; in [18], -0.186 (inactive); in experiment [19], -0.47 (inactive). In experiment [20], this compound had a z-score of 0.187.

Take `CC(C)=NOC(C)CN1CCCc2nc(C)c(C)cc21` (stereo not given): the composite z-score was 0.299 in [1]; -0.0623 in experiment [6]; 0.0074 in [7]; 0.111 in the experiment with Torsin-1A (Homo sapiens) [8]; 0.386 in the experiment with Torsin-1A (Homo sapiens) [9]; 1.35 in experiment [10]. For the same compound, in experiment [12], the composite z-score was -0.012. Also, the z-score in [2] was 0.431 (inactive); in experiment [3] it was -0.905 (inactive); in experiment [4] it was 0.0757 (inactive); in experiment [5] it was -0.263 (inactive); in experiment [11], -0.477 (inactive); in experiment [13], 0.421 (inactive). In addition, the z-score in experiment [14] is 0.774 (inactive); in experiment [15], 0.175 (inactive); in experiment [16], 0.539 (inactive); in experiment [17] it was -0.558; in [18], -0.369 (inactive); in experiment [19], -0.141 (inactive). The z-score in experiment [20] was -0.281.

In the case of `CCOC(=O)[C@H](CC(C)C)NC(=O)CCC1CC(OC(=O)NCc2ccc3c(c2)OCO3)CC2(CCCC(COC(=O)NCCc3ccc(Cl)cc3)O2)O1` (stereo not given in full), the composite z-score was 0.277 in [1]; 0.288 in experiment [6]; -0.089 in experiment [7]; -0.157 in the experiment with Torsin-1A (Homo sapiens) [8]; 0.361 with Torsin-1A (Homo sapiens) [9]; 1.86 in experiment [10]. The compound further showed a composite z-score in [12] of 0.213. For the same compound, the z-score is -0.197 (inactive) in experiment [2]; -0.0985 (inactive) in experiment [3]; 0.737 (inactive) in [4]; 0.501 (inactive) in [5]; 0.386 (inactive) in [11]; 1.83 (inactive) in experiment [13]. Further, the z-score was -0.39 (inactive) in experiment [14]; -0.254 (inactive) in [15]; -0.144 (inactive) in experiment [16]; -0.793 in experiment [17]; 0.747 (inactive) in experiment [18]; 0.575 (inactive) in experiment [19]. Also, the z-score in experiment [20] worked out at 0.301.

Turning to `COC(=O)[C@H](CCSC)NC(=O)CC=C[C@@H](C)CO`, the composite z-score is 0.848 in [1]; -1.27 in experiment [6]; -0.128 in [7]; 3.29 in the experiment with Torsin-1A (Homo sapiens) [8]; 3.16 with Torsin-1A (Homo sapiens) [9]; 2.18 in experiment [10]. Besides, the composite z-score in experiment [12] was -0.101. For the same compound, the z-score was -0.62 (inactive) in experiment [2]; -0.449 (inactive) in experiment [3]; 0.75 (inactive) in [4]; 0.118 (inactive) in [5]; 0.193 (inactive) in experiment [11]; 0.291 (inactive) in [13]. The z-score in experiment [14] is 0.317 (inactive); in [15], -0.0396 (inactive); in experiment [16], -0.167 (inactive); in experiment [17], 0.81; in experiment [18], 1.58 (inactive); in experiment [19] it was -1.2 (inactive). The compound also gave a z-score in [20] of 0.613.

As to `COc1ccc(O[C@H]2C=C[C@@H](c3ccccc3)O[C@@H]2CON=C2c3cc(OC)ccc3O[C@H](c3cccc(OC)c3)[C@H]2O)cc1`, the composite z-score in [1] is 0.288; in experiment [6], 0.414; in [7], -0.224; with Torsin-1A (Homo sapiens) [8] it was 0.0513; in the experiment with Torsin-1A (Homo sapiens) [9], 0.37; in [10] it was 0.105. This compound registered a composite z-score in experiment [12] of -0.237. Also, the z-score in experiment [2] was -0.0115 (inactive); in [3] it was -0.0389 (inactive); in experiment [4], 0.913 (inactive); in [5], 0.411 (inactive); in experiment [11] it was -1.41 (inactive); in experiment [13], 4.7 (inactive). In addition, the z-score is 1.12 (inactive) in experiment [14]; -0.392 (inactive) in experiment [15]; 0.442 (inactive) in experiment [16]; -1.1 in experiment [17]; -0.0682 (inactive) in experiment [18]; 0.264 (inactive) in [19]. Moreover, the z-score in experiment [20] was 0.562.
